In PubChem BioAssay (NCATS):
Results filed as inconclusive are left out. Activity calls are given as the source filed them. Calls come from the whole dose curve; as a rule, active = well fitted curve in the direction sought with a large enough effect; inconclusive = small, poorly fitted or top-dose-only effect, or another doubt; inactive = no such curve, though single readings can be large; an effect the other way counts as inactive or inconclusive.

Columns and labels:
[1] = MultiTox-Fluor Cytotoxicity Assay - LYMP1-003 - Live Cells (AID 962); settings: LYMP1-003 lymphoblastoid cells, MultiTox-Fluor live-cell protease fluorescence; series mostly up to 92.2 µM;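 note: cells exposed to compound for 16 hours at 37 °C; cytotoxic hits lower the live-cell protease signal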
How it was run: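 Acute cytotoxicity is scored as a drop in live-cell protease activity in human lymphoblastoid LYMP1-003 cells after 16 hr compound exposure at 37 C. AC50 values come from Hill-equation modelling of concentration-response data.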

[2] = Cell Viability - LYMP1-003 - Assay at 24 hr (AID 963); settings: LYMP1-003 lymphoblastoid cell viability; series mostly up to 92.2 µM
How it was run: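 Cytotoxicity is scored as a concentration-dependent fall in ATP-linked luciferase signal in human lymphoblastoid LYMP1-003 cells treated 24 hr at 37 C in complete culture medium.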

[3] = Cell Viability - LYMP2-003 (AID 965); settings: LYMP2-003 lymphoblastoid cell viability; series mostly up to 92.2 µM;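 note: cells exposed to compounds for 24 h before reading; nearly all actives have a fitted effect of over 50% in size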; note: potency is the fitted concentration of half-maximal effect
How it was run: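 CellTiter-Glo luminescence quantified ATP loss after 24 h compound treatment of LYMP2-003 lymphoblastoid cells at 37 C. Titration series were fitted with the standard Hill equation to give AC50.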

[4] = Cell Viability - LYMP2-004 (AID 966); settings: LYMP2-004 lymphoblastoid cell viability, qHTS; series mostly up to 92.2 µM; note: nearly all actives have a fitted effect of over 65% in size; note: potency is the fitted concentration of half-maximal effect
How it was run: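 qHTS cytotoxicity: human lymphoblastoid line, 24 hr compound treatment, 37 C, complete medium. Viability read as cellular ATP via luciferase luminescence; tetraoctylammonium bromide served as positive control.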

[5] = Cell Viability - LYMP2-005 (AID 967); settings: LYMP2-005 lymphoblastoid cell viability; series mostly up to 92.2 µM; note: potency is the fitted concentration of half-maximal effect
How it was run: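 LYMP2-005 human lymphoblastoid cells (2500/well) were treated with compounds for 24 h at 37 C. Intracellular ATP was then measured by CellTiter-Glo luminescence after 30 min at room temperature. AC50 values came from Hill-equation fits of qHTS concentration-response data.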

[6] = Cell Viability - LYMP2-009 (AID 968); settings: LYMP2-009 lymphoblastoid cell viability; series mostly up to 92.2 µM; note: nearly all actives have a fitted effect of over 55% in size; note: potency is the fitted concentration of half-maximal effect
[7] = Cell Viability - LYMP2-011 (AID 969); settings: LYMP2-011 lymphoblastoid cells viability; series mostly up to 92.2 µM; note: nearly all actives have a fitted effect of over 60% in size; note: potency is the fitted concentration of half-maximal effect
How it was run: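 In this qHTS cytotoxicity format, compounds are tested across concentrations on human lymphoblastoid cells in complete medium for 24 hours at 37 C. Viability is taken as cellular ATP measured by luciferase luminescence.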

[8] = Cell Viability - LYMP2-013 (AID 970); settings: LYMP2-013 lymphoblastoid cells viability; series mostly up to 92.2 µM; note: nearly all actives have a fitted effect of over 55% in size; note: potency is the fitted concentration of half-maximal effect
How it was run: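 Cytotoxicity is scored as a concentration-dependent drop in intracellular ATP in human lymphoblastoid cells after 24 hr compound exposure at 37 C. ATP is quantified by luciferase luminescence, and AC50 values come from Hill-equation modeling.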

[9] = Cell Viability - LYMP2-015 (AID 971); settings: LYMP2-015 lymphoblastoid cell viability; series mostly up to 92.2 µM; note: nearly all actives have a fitted effect of over 55% in size; note: potency is the fitted concentration of half-maximal effect
How it was run: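 Cells are seeded at 2500 per well and incubated 5 hr at 37 C. Compounds are added across a concentration series for 24 hr at 37 C. CellTiter-Glo is added, and luminescence is read after 30 min at room temperature.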

[10] = Cell Viability - LYMP1-003 - Assay at 40 hr (AID 964); settings: LYMP1-003 lymphoblastoid viability; series mostly up to 92.2 µM; note: nearly all actives have a fitted effect of over 60% in size; note: potency is the fitted concentration of half-maximal effect
How it was run: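 Luminescent ATP signal (CellTiter-Glo) served as the viability read-out after 40 hr compound treatment of human lymphoblastoid LYMP1-003 cells at 37 C. Decreases in ATP were fitted with the Hill equation to give AC50.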

Measured: Potency

CCOc1ccc2c(c1)C(C)=CC(C)(C)N2
inactive: [1] | [2] | [3] | [4] | [5] | [6] | [7] | [8] | [9]

CC(C)(C)NC(=O)[C@@H]1C[C@@H]2CCCC[C@@H]2CN1C[C@@H](O)[C@H](Cc1ccccc1)NC(=O)[C@H](CC(N)=O)NC(=O)c1ccc2ccccc2n1
active: [10] 50.1 µM

IC(I)I
inactive: [1] | [2] | [10] | [3] | [4] | [5] | [6] | [7] | [8] | [9]

O=CCCCC=O
active: [3] 39.8 µM | [4] 25.1 µM | [6] 25.1 µM | [7] 20 µM | [8] 20 µM | [9] 15.8 µM
inactive: [1] | [2] | [10]

CCCCCCCC(=O)O
inactive: [1] | [2] | [10] | [3] | [4] | [5] | [6] | [7] | [8] | [9]

CCOC(C)=O
inactive: [1] | [2] | [10] | [3] | [4] | [5] | [6] | [7] | [8] | [9]

O=S(=O)(O)O
inactive: [1] | [2] | [10] | [3] | [4] | [5] | [6] | [7] | [8] | [9]

CCCCCCCC/C=C\CCCCCCCC(=O)O
inactive: [1] | [2] | [10] | [3] | [4] | [5] | [6] | [7] | [8] | [9]

CC1=C(/C=C/C(C)=C/C=C/C(C)=C/CO)C(C)(C)CCC1
active: [3] 50.1 µM | [4] 39.8 µM | [5] 50.1 µM
inactive: [1] | [2]

O=C(O)CCC(=O)C(=O)O
inactive: [1] | [2] | [10] | [3] | [4] | [5] | [6] | [7] | [8] | [9]

Nc1ccn([C@H]2CS[C@@H](CO)O2)c(=O)n1
inactive: [1] | [2] | [10] | [3] | [4] | [5] | [6] | [7] | [8] | [9]

CC(C)=O
inactive: [1] | [2] | [10] | [3] | [4] | [5] | [6] | [7] | [8] | [9]

CC(O)CO (configuration not stated)
inactive: [1] | [2] | [10] | [3] | [4] | [5] | [6] | [7] | [8] | [9]

CCCCC/C=C\C/C=C\CCCCCCCC(=O)O
inactive: [1] | [2] | [10] | [3] | [4] | [6] | [7] | [8] | [9]

Cc1ccccc1
inactive: [1] | [2] | [10] | [3] | [5] | [6] | [7] | [8] | [9]

CC1=C2[C@@H]([C@H](C)CC[C@H]2/C=C(\C)C(=O)O)[C@H](O)C1
inactive: [1] | [2] | [10] | [3] | [4] | [5] | [6] | [7] | [8] | [9]
